Assay results: PubChem BioAssay
Active and inactive are the calls of the source.

Legend:
[1] = tested on: XIP peptide (Xip251-270) binding; experiment: XIP fragment 251-270 binding compounds – biochemical, small-molecule microarray, fluorescence 635/667 nm, 0.1 µg/mL protein, primary screen (AID 1182); conditions: fluorescent protein binding, 635 nm, higher = more signal, called active from +8 up or from −8 down
XIP peptide (Xip251-270) = experiment: compounds binding XIP fragment 251-270 – biochemical, small-molecule microarray, fluorescence 635/667 nm, 0.5 µg/mL protein, primary screen (AID 1183); conditions: fluorescence 635 nm, higher = more signal
[2] = blood-stage malaria parasite viability loss – strain 3D7, DAPI fluorescence, 100 nL, primary screen (AID 1184);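 note: parasites grown inside human red blood cells in medium with human serum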; conditions: P. falciparum 3D7 growth, 3 d, higher = more signal
[3] = target: Homeobox protein Hox-A13 (Mus musculus) (UniProt Q62424); experiment: disruptors of Hoxa13 oligonucleotide interaction – biochemical, fluorescence polarization, labeled oligonucleotide, primary screen (AID 1185); conditions: Hoxa13:DNA binding, 15 min, higher = more signal, called active from +8 up or from −8 down
Chain of Homeobox protein Hox-A13 (Mus musculus) (Q62424 whole entry, looked up): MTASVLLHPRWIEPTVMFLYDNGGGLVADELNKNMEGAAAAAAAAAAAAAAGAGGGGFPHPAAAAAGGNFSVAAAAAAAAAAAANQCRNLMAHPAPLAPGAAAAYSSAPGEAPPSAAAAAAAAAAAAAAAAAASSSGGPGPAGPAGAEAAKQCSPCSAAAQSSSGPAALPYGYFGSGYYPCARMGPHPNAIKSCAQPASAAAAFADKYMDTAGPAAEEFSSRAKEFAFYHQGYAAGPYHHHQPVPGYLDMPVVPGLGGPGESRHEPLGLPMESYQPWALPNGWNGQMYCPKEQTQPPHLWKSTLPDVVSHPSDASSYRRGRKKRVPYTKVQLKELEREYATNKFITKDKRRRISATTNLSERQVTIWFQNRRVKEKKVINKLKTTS

Row | Compound | composite z-score [1] | composite z-score (XIP peptide (Xip251-270)) | z-score [2] | z-score [3]
1 | CO[C@H]1COC(=O)CCC[C@@H](C)[C@H](OC)COC(=O)[C@@H]2CCCN2C(=O)CC=C[C@@H]1C | 0.0072 (inactive) | 0.497 | -0.74 | -0.0208 (inactive)
2 | CCOC(=O)[C@H](CC(C)C)NC(=O)CCC1CC(OC(=O)NCCc2ccc(F)cc2)CC2(CCCC(COC(=O)NCC(c3ccccc3)c3ccccc3)O2)O1 (stereo not given in full) | 0.298 (inactive) | 0.836 | -1.02 | -6.92 (inactive)
3 | CO[C@@H]1COC(=O)CC=C[C@@H](C)[C@@H]2C=C[C@H](O)[C@@H](COC(=O)CC=C[C@H]1C)O2 | 0.0592 (inactive) | 0.853 | 0.338 | -2.1 (inactive)
4 | CO[C@@H]1COC(=O)CC=C[C@@H](C)[C@H](OC)COC(=O)[C@@H](C)COC(=O)CC=C[C@H]1C | -0.0671 (inactive) | -0.497 | 0.301 | 0.372 (inactive)
5 | CCN1C(=O)[C@H]2[C@H]3[C@H](O)[C@H](O)CC(=NOC[C@H]4O[C@H](c5ccccc5)C=C[C@@H]4Oc4ccc(OC)cc4)[C@@H]3CC[C@H]2C1=O | 0.432 (inactive) | 0.704 | 0.188 | -10.8 (active)
